Assay results as given in PubChem BioAssay AID588397 (National Center for Advancing Translational Sciences (NCATS), 2011).
Hit rate of the full screen: of about 1,300 compounds, about 1,000 (77%) were called active. Roughly 7% stayed inconclusive and do not appear here. Calls come from the whole dose curve; as a rule, active = well fitted inhibition curve with a large enough effect; inconclusive = small, poorly fitted or top-dose-only effect; inactive = no such curve, though single readings can be large or run the other way. So high a share suggests a set chosen from earlier hits. Some of the results follow.

experiment: qHTS of small molecules that selectively kill Giardia lamblia: Hit Validation.;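 note: viability measured as ATP content by luminescence so killing lowers signal; nearly all actives have a fitted effect of over 65% in size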; conditions: Giardia lamblia trophozoite viability, dose-response; series mostly up to 38.3 µM
Outline: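 Compounds were tested on trophozoites seeded at 100 cells/well and held 48 hrs at 37 deg C anaerobically. An ATP-based luminescent kit measured the remaining live cells.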
Potency is the fitted concentration of half-maximal effect.

| Structure (SMILES) | Potency |
| --- | --- |
| CCOC(=O)N1C(C)CN(/[N+]([O-])=N/Oc2ccc([N+](=O)[O-])cc2[N+](=O)[O-])CC1C (stereo not given) | 5.79 µM (active) |
| Cc1ccc(S(=O)(=O)CC(=O)Nc2ncc([N+](=O)[O-])s2)cc1 | 0.579 µM (active) |
| O=[N+]([O-])c1ccc(/C=N/Nc2nc(-c3ccccc3)c3cc(Br)ccc3n2)o1 | 0.918 µM (active) |
| O=[N+]([O-])c1ccccc1S(=O)(=O)Oc1ccc(/C=N/n2cnnc2)cc1 | 0.516 µM (active) |
| CCCc1ccc(-c2cc(C(=O)N/N=C/c3ccc([N+](=O)[O-])o3)c3ccccc3n2)cc1 | 1.63 µM (active) |
| O=C(COc1cccnc1[N+](=O)[O-])c1c[nH]c2ccccc12 | 5.16 µM (active) |
| O=C(Nc1ccc(-c2cn3ccccc3n2)cc1)c1ccco1 | 8.18 µM (active) |
| CCC(C(=O)OC)n1c(-c2ccccc2)nc2ccccc2c1=O (stereo not given) | inactive |
| NCCCn1c(C(=O)c2ccc(Cl)cc2)c2ccc(C(F)(F)F)cc2[n+]1[O-] | 0.41 µM (active) |
| COc1ccc(C(=O)CC(SCC(NC(C)=O)C(=O)O)c2ccc(Cl)cc2)cc1OC (stereo not given) | 13 µM (active) |
| Cc1c(N=Nc2ccc(N(C)C)cc2)c(=O)n(-c2ccccc2)n1C | 0.65 µM (active) |
| O=C(N/N=C/c1ccc([N+](=O)[O-])o1)c1cn2ccc3ccccc3c2n1 | 0.918 µM (active) |
| O=[N+]([O-])c1nn(-c2ccc3c(c2)OCCO3)n(O)c1=NC1CCCCCC1 | 2.05 µM (active) |
| CCc1ccc(C(=O)Nc2nc3ccccc3[nH]2)cc1 | 0.46 µM (active) |
| COc1ccc(CCN=c2c([N+](=O)[O-])nn(-c3cccc(C)c3)n2O)cc1OC | 5.16 µM (active) |
| CC1C/C(=C/c2ccncc2)C(=O)/C(=C/c2ccncc2)C1 (stereo not given) | 11.6 µM (active) |
| CC1CCN(S(=O)(=O)c2cn(C)c(=O)n(C)c2=O)CC1 | inactive |
| O=[N+]([O-])c1cc(C(F)(F)F)ccc1Oc1cccnc1[N+](=O)[O-] | 4.1 µM (active) |
| Cc1ccc2nc(N/N=C\c3ccc([N+](=O)[O-])o3)nc(-c3ccccc3)c2c1 | 0.46 µM (active) |
| C[C@@H]1CN([C@H](C)CO)C(=O)c2cc(NC(=O)Nc3ccc4c(c3)OCO4)ccc2O[C@H]1CN(C)Cc1ccncc1 | inactive |
| Cc1cccc(NC(=O)CN2C(=O)S/C(=C\c3ccc(O)c([N+](=O)[O-])c3)C2=O)c1 | 1.3 µM (active) |
| Cc1cccc(-c2nnc(SCc3cc(=O)[nH]c4ccccc34)n2C)c1 | inactive |
| O=C(NCCc1ccccc1)c1ccc(CS(=O)(=O)c2ccc(Cl)cc2)o1 | inactive |
| COc1cc(/C=C2\SC(=O)N(c3ccc(Cl)cc3)C2=O)cc([N+](=O)[O-])c1O | 4.1 µM (active) |

| Structure (SMILES) | Potency |
| --- | --- |
| [O-][n+]1c2ccccc2c2n1CCN=C2c1ccc(Cl)cc1 | 0.29 µM (active) |
| CC1(C)CC(N=c2cc(-c3ccccc3)oc3ccc(Cl)cc23)CC(C)(C)N1 | 0.65 µM (active) |
| COc1ccc(CNC(=O)CSc2ccsc2[N+](=O)[O-])cc1 | 1.63 µM (active) |
| COc1cc(/C=C(\NC(=O)c2ccccc2)C(=O)NCCO)c([N+](=O)[O-])cc1OC | inactive |
| CN(C)c1ccc(N=Nc2ccccc2C(=O)OCC(=O)N2CCCC2)cc1 | 1.45 µM (active) |
| Cc1ccc(S(=O)(=O)CC(=O)Nc2ccc(F)c(F)c2F)cc1 | inactive |
| CC(=O)Nc1ccc(S(=O)(=O)N(CCc2ccccc2)CC(=O)N/N=C/c2ccc(C(=O)O)cc2)cc1 | inactive |
| CCOC(=O)C1=C(C)NC2=C(C(=O)c3ccccc32)C1c1ccc([N+](=O)[O-])o1 (stereo not given) | 0.729 µM (active) |
| O=C(NCc1nnnn1-c1ccc(F)cc1)c1ccc([N+](=O)[O-])o1 | 1.45 µM (active) |
| Cc1ccc(C(=O)c2c3ccc([N+](=O)[O-])cc3[n+]([O-])n2CCCN)cc1 | 4.6 µM (active) |
| Cc1ccc(-c2ccc(/C=N/N3C(=O)C4C5C=CC(CC5)C4C3=O)o2)c([N+](=O)[O-])c1 (stereo not given) | inactive |
| O=[N+]([O-])c1ccc(NCc2ccccc2N2CCC(CO)CC2)nc1 | 1.45 µM (active) |
| O=[N+]([O-])c1ccc(/C=N/Nc2ccnc3cc(Cl)ccc23)o1 | 2.05 µM (active) |
| Cc1ccc(OCC(=O)N/N=C/c2ccc([N+](=O)[O-])o2)cc1 | 0.729 µM (active) |
| O=C(Nc1ccc(N2CCN(C(=O)c3ccccc3)CC2)cc1)c1ccc([N+](=O)[O-])o1 | 0.818 µM (active) |
| Cc1ccc(C)c(Sc2ccc(NC(=O)CCl)cc2)c1 | 0.918 µM (active) |
| O=C(N/N=C/c1ccc([N+](=O)[O-])o1)c1cc(-c2ccc(-c3ccccc3)cc2)nc2ccccc12 | 1.03 µM (active) |
| O=C(Nc1cccc(Cl)c1N1CCOCC1)c1ccc([N+](=O)[O-])o1 | 1.3 µM (active) |
| Cc1oc2c(c1C(=O)N1CCOCC1)C(=O)c1ccccc1C2=O | 3.26 µM (active) |
| O=[N+]([O-])c1ccc(CN2CCN(c3ccc(F)cc3)CC2)o1 | 1.03 µM (active) |
| COc1ccc(-c2cc3ccccc3oc2=O)cc1NC(=O)c1ccc([N+](=O)[O-])o1 | 0.729 µM (active) |
| Cc1ccn(-c2ccc(NC(=O)c3cccs3)cc2)n1 | 16.3 µM (active) |
| Cc1[nH]n(S(=O)(=O)Cc2ccccc2)c(=O)c1N=Nc1ccccc1Cl | 2.31 µM (active) |
| O=C(Cn1cnc2c(OCc3ccccc3)ncnc21)NCCCc1ccccc1 | inactive |

| Structure (SMILES) | Potency |
| --- | --- |
| COC(=O)c1sc(NC(=O)c2ccc([N+](=O)[O-])o2)c(C#N)c1C | 0.29 µM (active) |
| CCc1cccc(NC(=O)CCCSc2nc3ccccc3[nH]2)c1 | inactive |
| O=C(Nc1nc2c(Cl)cccc2s1)c1ccc([N+](=O)[O-])o1 | 1.45 µM (active) |
| CC1CC(C)C(=NNC(N)=O)C(C(O)CC2CCC(=O)NC2=O)C1 (stereo not given) | 0.163 µM (active) |
| O=C1c2ccccc2C(=O)C1c1cc2ccccc2cn1 | 1.45 µM (active) |
| Cn1ccsc1=NC(=O)c1ccc([N+](=O)[O-])o1 | 0.206 µM (active) |
| O=c1c([N+](=O)[O-])cc(C(F)(F)F)cn1Cc1c(Cl)cccc1Cl | 1.3 µM (active) |
| CCOC(=O)c1cc([N+](=O)[O-])sc1NC(=O)CC | 1.03 µM (active) |
| COc1ccc(-n2c(C)cc(C(=O)COc3ccc(C)nc3[N+](=O)[O-])c2C)cc1 | 1.83 µM (active) |
| O=[N+]([O-])c1ccc(COn2nnc3ccccc32)cc1 | 1.63 µM (active) |
| Cc1onc(-c2ccccc2)c1C(=O)N(Cc1ccccc1)C(C)C | inactive |
| COc1cc(NC(=O)c2ccc([N+](=O)[O-])o2)ccc1NC(=O)c1cccs1 | 0.818 µM (active) |
| COc1cccc(NC(=O)COc2cccnc2[N+](=O)[O-])c1 | 4.6 µM (active) |
| N#C/C(=C(/O)c1ccc([N+](=O)[O-])o1)c1nc2ccccc2[nH]1 | 0.326 µM (active) |
| CN1CCN(c2ccc(NC(=O)c3ccc4c(c3)OCCO4)cc2Cl)CC1 | 5.16 µM (active) |
| CCCCOc1ccc(C(=O)NCC(=O)NCCCn2nc(C)cc2C)cc1 | inactive |
| CC1CCCCC1NC(=O)COc1cccnc1[N+](=O)[O-] (stereo not given) | 2.31 µM (active) |
| COc1ccc(OCC(=O)NNC(=O)C2CCN(c3ncnc4sc(C)c(C)c34)CC2)cc1 | inactive |
| O=C(N/N=C\c1ccc(O)c([N+](=O)[O-])c1)C1COc2ccccc2O1 (stereo not given) | 5.16 µM (active) |
| C(=C\c1nccc2ccccc12)/c1ccc(N2CCOCC2)cc1 | 2.31 µM (active) |
| COc1ccc(C(C)=O)cc1COc1cccnc1[N+](=O)[O-] | 6.5 µM (active) |
| O=S(=O)(c1ccccc1)N1CCN(S(=O)(=O)c2ccccc2)CC1 | inactive |
| O=C(N/N=C/c1ccc([N+](=O)[O-])o1)c1cc2ccccc2o1 | 0.516 µM (active) |
| CC(=O)OCc1c(COC(C)=O)[n+](=O)c2ccccc2n1[O-] | 5.79 µM (active) |

| Structure (SMILES) | Potency |
| --- | --- |
| COc1ccc(CN2C(=O)C(CC(C)C)Nc3ncnc(N4CCCCC4)c32)cc1 (stereo not given) | inactive |
| Cc1ccc(CN=c2c([N+](=O)[O-])nn(-c3ccc4c(c3)OCCO4)n2O)cc1 | 3.65 µM (active) |
| Cc1cc(NC(=O)c2ccc([N+](=O)[O-])o2)ccc1NC(=O)c1ccco1 | 0.918 µM (active) |
| Cn1nc([N+](=O)[O-])nc1N1CCOCC1 | 0.326 µM (active) |
| Cc1[nH]n(C2=NCCS2)c(=O)c1N=Nc1cccc(C(F)(F)F)c1 | 6.5 µM (active) |
| CCOC(=O)c1c(C)oc2c1C(=O)c1ccccc1C2=O | 5.16 µM (active) |
| CCOC(=O)Cc1csc(NC(=S)NC(=O)c2ccc(C)cc2)n1 | 7.29 µM (active) |
| CCCCc1cc(=O)oc2c(C)c(OCC(=O)NCc3ccccn3)ccc12 | inactive |
| O=C1CSC(c2ccc(F)cc2)N1c1c(F)cccc1F (stereo not given) | inactive |
| C(=C\c1nc2ccccc2s1)/c1ccc2c(c1)OCO2 | 2.31 µM (active) |
| CC(C)(C)C1C/C(=C/c2ccccn2)C(=O)/C(=C/c2ccccn2)C1 (stereo not given) | 6.5 µM (active) |
| O=C(Nc1ccc(N2CCN(Cc3ccccc3F)CC2)cc1)c1ccc([N+](=O)[O-])o1 | 1.16 µM (active) |
| COc1ccc2cc3cc(C(=O)Nc4ccccc4N4CCN(C)CC4)oc3nc2c1 | 2.05 µM (active) |
| O=C(Nc1cccc2ccccc12)c1ccc([N+](=O)[O-])o1 | 1.03 µM (active) |
| Cc1c(N=Nc2ccc(O)cc2)c(=O)n(-c2ccccc2)n1C | 5.16 µM (active) |
| O=C(CCN1C(=O)c2ccccc2C1=O)NCc1ccc(F)cc1 | inactive |
| O=C(/C=C/c1ccc2c(c1)OCO2)Nc1cccnc1 | 4.6 µM (active) |
| COc1ccc(-n2nc([N+](=O)[O-])c(=NCc3cccnc3)n2O)cc1 | 2.59 µM (active) |
| O=[N+]([O-])c1nn(-c2ccc3c(c2)OCCO3)n(O)c1=NC1CCCC1 | 3.65 µM (active) |
| CC(=O)c1c(COC(=O)c2ccccc2Cl)nc2ccccc2[n+]1[O-] | 14.5 µM (active) |
| Cc1ccc(C(=O)c2c3ccc(C(F)(F)F)cc3[n+]([O-])n2CCCN)cc1 | 1.03 µM (active) |
| CCN(Cc1ccncc1)C(=O)CC1C(=O)NCCN1Cc1ccc(F)c(F)c1 (stereo not given) | inactive |
| O=C(Nc1cc([N+](=O)[O-])c2[nH]c(=O)c3ccccc3c2c1)C(F)(F)F | 1.03 µM (active) |
